Among all 39,000 compounds or so, about 3,300 (8.5%) were called active. The full list was thinned out, with actives kept by preference.
What follows are molecules tested on HepG2 (assay: cytotoxicity call (relative viability < 0.9)). Details: 10 µM.

Row | Compound | cytotoxicity call
1 | COCC(=O)Nc1ccc2c(c1)C(=O)N(C)C[C@@H](OC)[C@H](C)CN(C(=O)Cc1ccccn1)[C@@H](C)CO2 | inactive
2 | CC(C)NC(=O)N(C)C[C@H]1Oc2ccc(NS(=O)(=O)c3ccc(Cl)cc3)cc2CC(=O)N([C@H](C)CO)C[C@H]1C | inactive
3 | C[C@@H]1CN([C@@H](C)CO)C(=O)c2cc(NS(=O)(=O)c3ccccc3)ccc2O[C@@H]1CN(C)C(=O)Nc1cccc2ccccc12 | inactive
4 | COc1c(O)cc2c(c1O)[C@@H]1O[C@H](CO)[C@@H](O)[C@H](O)[C@H]1OC2=O | inactive
5 | C[C@@H]1CN([C@@H](C)CO)S(=O)(=O)c2ccc(C#Cc3ccncc3)cc2O[C@H]1CN(C)C(=O)C1CCOCC1 | active
6 | COc1ccccc1NC(=O)N(C)C[C@@H]1OCc2ccccc2-c2c(n(C)c3ccccc23)C(=O)N([C@H](C)CO)C[C@H]1C | inactive
7 | C[C@@H]1CCCCO[C@@H](CN(C)CC2CCCCC2)[C@@H](C)CN([C@H](C)CO)C(=O)c2cc(NS(=O)(=O)c3ccc(F)cc3)ccc2O1 | active
8 | C[C@@H]1CCCCO[C@@H](CN(C)Cc2ccc(C(F)(F)F)cc2)[C@H](C)CN([C@H](C)CO)C(=O)c2cc(NC(=O)Nc3ccc4c(c3)OCO4)ccc2O1 | active
9 | Cc1ccc[nH]c1=O | inactive
10 | COc1ccc(S(=O)(=O)N(C)C[C@@H]2Oc3ccc(N(C)C)cc3C(=O)N([C@@H](C)CO)C[C@H]2C)cc1 | active
11 | C[C@@H]1CCCCO[C@@H](CN(C)S(C)(=O)=O)[C@H](C)CN([C@@H](C)CO)C(=O)c2cc(NS(=O)(=O)c3cn(C)cn3)ccc2O1 | inactive
12 | Cc1ccc(S(=O)(=O)N(C)C[C@@H]2OCCCC[C@@H](C)Oc3ccc(NC(=O)c4ccccc4)cc3C(=O)N([C@@H](C)CO)C[C@@H]2C)cc1 | inactive
13 | C[C@@H]1CN([C@@H](C)CO)C(=O)c2cc(NC(=O)Nc3ccc(C(F)(F)F)cc3)ccc2O[C@@H]1CN(C)S(=O)(=O)c1ccc(Cl)cc1 | active
14 | NC[C@H](c1ccco1)N1CCc2ccccc2C1 | inactive
15 | C[C@@H]1CN([C@H](C)CO)C(=O)c2cc(C#Cc3cccnc3)cnc2O[C@@H]1CN(C)Cc1ccc(F)cc1 | inactive
16 | COc1ccccc1C(=O)Nc1ccc2c(c1)C(=O)N(C)[C@@H]1CC[C@H](CC(=O)NCCc3ccncc3)O[C@H]1CO2 | inactive
17 | Cn1cnc(S(=O)(=O)N2C[C@H](O)COC[C@@H]3O[C@H](CC(=O)NC4Cc5ccccc5C4)CC[C@H]32)c1 | inactive
18 | COc1ccc([C@@H]([C@H](Cc2ccccc2)OC(C)=O)N2C[C@@H](CC(=O)N(C)C)[C@@H]3[C@H]([C@@H]2Cc2ccccc2)N(C)O[C@H]3c2ccccc2)cc1 | inactive
19 | C[C@@H]1CN([C@@H](C)CO)C(=O)Cc2cc(NC(=O)Nc3cccc4ccccc34)ccc2O[C@@H]1CN(C)Cc1ccc2c(c1)OCO2 | active
20 | C[C@@H]1CN([C@H](C)CO)C(=O)c2cccc(NC(=O)c3nc4ccccc4s3)c2O[C@H]1CN(C)Cc1ccc(C(F)(F)F)cc1 | inactive
21 | C[C@@H]1CN([C@H](C)CO)C(=O)Cc2cc(NS(=O)(=O)c3cccs3)ccc2O[C@@H]1CN(C)CC1CC1 | inactive
22 | CO[C@@H]1CN(C)C(=O)c2ccc(NC(=O)C3CCOCC3)cc2OC[C@H](C)N(Cc2cccnc2)C[C@@H]1C | inactive
23 | Cc1noc(C)c1NC(=O)Nc1ccc2c(c1)C(=O)N([C@H](C)CO)C[C@H](C)[C@@H](CN(C)C(=O)Nc1ccccc1)OCCCC[C@@H](C)O2 | inactive

Row | Compound | cytotoxicity call
24 | C[C@@H]1CN([C@@H](C)CO)C(=O)c2cc(NC(=O)Nc3ccc(F)cc3)ccc2O[C@@H](C)CCCCO[C@@H]1CN(C)C(=O)c1ccccc1 | inactive
25 | N#C[C@@H]1C(=O)NC(=O)[C@@H](C#N)C12CCCC2 | inactive
26 | COc1ccc(NC(=O)N(C)C[C@@H]2OCCCC[C@@H](C)Oc3ccc(NC(=O)Cc4ccccc4)cc3C(=O)N([C@H](C)CO)C[C@@H]2C)cc1 | inactive
27 | O=C(N/N=C/[C@H](O)[C@H](O)[C@@H](O)[C@@H](O)CO)c1ccccc1O | active
28 | COCC(=O)N(C)C[C@@H]1Oc2cc(C#Cc3ccccc3)ccc2S(=O)(=O)N([C@@H](C)CO)C[C@@H]1C | inactive
29 | C[C@@H]1CN([C@H](C)CO)C(=O)Cc2cc(NC(=O)Cn3cnnn3)ccc2O[C@H]1CN(C)S(=O)(=O)c1ccc(Cl)cc1 | inactive
30 | C[C@@H]1CCCCO[C@@H](CN(C)C(=O)Nc2ccc(F)cc2)[C@@H](C)CN([C@@H](C)CO)C(=O)c2cc(NC(=O)C3CCCCC3)ccc2O1 | inactive
31 | C[C@@H]1CCCCO[C@@H](CN(C)S(=O)(=O)c2ccc(Cl)cc2)[C@H](C)CN([C@H](C)CO)C(=O)c2cc(NC(=O)Nc3ccc(F)cc3)ccc2O1 | active
32 | Cc1ccc(Nc2nc(-c3ccc(C)cc3)c(C)s2)cc1 | inactive
33 | Cc1noc(C)c1NC(=O)N(C)C[C@H]1Oc2ccc(NS(=O)(=O)c3ccccc3)cc2C(=O)N([C@H](C)CO)C[C@@H]1C | inactive
34 | C[C@H](CO)N1C[C@H](C)[C@@H](CN(C)C(=O)NC2CCCCC2)Oc2cc(-c3cccnc3)ccc2S1(=O)=O | inactive
35 | Cc1noc(C)c1NC(=O)Nc1ccc2c(c1)C(=O)N([C@H](C)CO)C[C@H](C)[C@@H](CN(C)S(=O)(=O)c1ccc(Cl)cc1)OCCCC[C@H](C)O2 | inactive
36 | Cc1cn(CCN2CCN(c3ccccc3-c3cc(C#N)cc(C(=O)NCCCN4CCCC4)c3)CC2)c2ccccc12 | active
37 | Cc1noc(C)c1NC(=O)N(C)C[C@@H]1Oc2ccc(NC(=O)Nc3ccc(C(F)(F)F)cc3)cc2CC(=O)N([C@H](C)CO)C[C@@H]1C | inactive
38 | O=S(=O)(O)O/N=C(\Cc1ccc(O)cc1)S[C@H]1O[C@H](CO)[C@@H](O)[C@H](O)[C@H]1O | inactive
39 | C[C@@H]1CCCCO[C@H](CN(C)S(=O)(=O)c2ccc(Cl)cc2)[C@@H](C)CN([C@H](C)CO)C(=O)c2cc(NC(=O)Nc3cccc4ccccc34)ccc2O1 | inactive
40 | COCCOC(=O)N1C(=O)[C@@]2(c3cc(C#CC4=CCCCC4)ccc31)[C@H](c1ccc(OCCO)cc1)N1[C@H](c3ccccc3)[C@H](c3ccccc3)OC(=O)[C@H]1[C@@H]2C(=O)N1CCN(c2ncccn2)CC1 | inactive
41 | CO[C@H]1CN(C)C(=O)c2cc(NS(=O)(=O)c3cn(C)cn3)ccc2OC[C@@H](C)N(Cc2cccc(F)c2)C[C@@H]1C | inactive
42 | C[C@@H]1CN([C@@H](C)CO)C(=O)Cc2cc(NC(=O)c3ccncc3)ccc2O[C@@H]1CN(C)Cc1ccc(-c2ccccc2)cc1 | inactive
43 | COc1ccc(S(=O)(=O)N(C)C[C@@H]2Oc3ccc(NC(=O)NC(C)C)cc3C(=O)N([C@H](C)CO)C[C@H]2C)cc1 | inactive
44 | Cc1ccc(S(=O)(=O)N2C[C@H](O)COC[C@@H]3O[C@@H](CC(=O)NCc4ccc(Cl)c(Cl)c4)CC[C@H]32)cc1 | inactive
45 | O=C(NC[C@@H](O)CO)[C@]1(CCS(=O)(=O)c2ccccc2)N=C(c2ccc(OCCCO)cc2)O[C@@H]1c1ccccc1 | inactive
46 | C[C@H](CO)N1C[C@H](C)[C@H](CN(C)Cc2ccc(Cl)c(Cl)c2)Oc2ccc(NS(=O)(=O)c3ccccc3)cc2CC1=O | inactive

Row | Compound | cytotoxicity call
47 | Cc1ccc(S(=O)(=O)N(C)C[C@@H]2OCCCC[C@H](C)Oc3ccc(NC(=O)Nc4ccc(F)cc4)cc3C(=O)N([C@H](C)CO)C[C@@H]2C)cc1 | inactive
48 | C=CCN(CC=C)S(=O)(=O)c1nnc[nH]1 | inactive
49 | C[C@H](CO)N1C[C@H](C)[C@@H](CN(C)C(=O)NC2CCCCC2)OCCCC[C@H](C)Oc2ccc(NC(=O)Cc3ccccc3)cc2C1=O | inactive
50 | Cc1noc(C)c1S(=O)(=O)Nc1ccc2c(c1)C(=O)N([C@H](C)CO)C[C@@H](C)[C@@H](CN(C)Cc1ccc(C(F)(F)F)cc1)OCCCC[C@@H](C)O2 | inactive
51 | NNCCc1ccccc1 | inactive
52 | C[C@@H]1CCCCO[C@H](CN(C)C(=O)Nc2ccc(F)cc2)[C@H](C)CN([C@@H](C)CO)C(=O)c2cc(NC(=O)Nc3cccc4ccccc34)ccc2O1 | inactive
53 | C[C@H](CO)N1C[C@H](C)[C@@H](CN(C)S(C)(=O)=O)Oc2ccc(NS(=O)(=O)c3ccccc3)cc2C1=O | inactive
54 | C[C@H](CO)N1C[C@H](C)[C@@H](CN(C)C(=O)Nc2cc(F)ccc2F)Oc2cc(/C=C/c3ccccc3)ccc2S1(=O)=O | inactive
55 | NCCSC12CC3CC(CC(C3)C1)C2 | inactive
56 | C[C@@H]1CCCCO[C@H](CN(C)Cc2ccc(Cl)c(Cl)c2)[C@H](C)CN([C@@H](C)CO)C(=O)c2cc(NS(C)(=O)=O)ccc2O1 | active
57 | C[C@@H]1CN([C@@H](C)CO)C(=O)CCCn2nncc2CO[C@@H]1CN(C)C(=O)Nc1ccc(N2CCCCC2)cc1 | inactive
58 | O=C1NC(=O)[C@@]2(CCOc3ccc(F)cc32)N1 | inactive
59 | C[C@@H]1CN([C@H](C)CO)C(=O)c2cc(NC(=O)CCC(F)(F)F)ccc2O[C@@H](C)CCCCO[C@@H]1CN(C)Cc1ccncc1 | inactive
60 | C[C@@H]1CN([C@H](C)CO)C(=O)c2cc(NC(=O)Nc3ccc(F)cc3)ccc2O[C@@H](C)CCCCO[C@H]1CN(C)Cc1ccccc1 | active
61 | CN1C(=O)/C(=C(/C#N)C(N)=O)c2ccccc21 | inactive
62 | O=C(O)c1ccc(O)c(O)c1 | inactive
63 | Nc1ccccc1C(=O)N1CCOCC1 | inactive
64 | C[C@H]1CN([C@@H](C)CO)C(=O)c2cccc(NC(=O)c3nc4ccccc4s3)c2O[C@@H]1CN(C)Cc1ccc(C(=O)Nc2ccccc2N)cc1 | inactive
65 | C[C@@H]1CN([C@@H](C)CO)C(=O)c2cc(NS(=O)(=O)c3cccs3)ccc2O[C@@H](C)CCCCO[C@H]1CN(C)C(=O)Nc1cccc2ccccc12 | inactive
66 | COc1ccc([Si](C)(C)[C@H]2[C@H](CC(=O)N(CCO)Cc3ccccc3)O[C@@]3(C(=O)N(C)c4c(Br)cc(C)cc43)[C@@H]2C)cc1 | active
67 | O=C(O)c1nn(Cc2ccccc2)nc1C(=O)O | active
68 | C[C@@H]1CCCCO[C@H](CN(C)CC2CCCCC2)[C@H](C)CN([C@H](C)CO)C(=O)c2cc(NC(=O)NC3CCCCC3)ccc2O1 | active
69 | COc1ccc(S(=O)(=O)Nc2ccc3c(c2)CC(=O)N([C@H](C)CO)C[C@H](C)[C@@H](CN(C)Cc2ccc(Cl)c(Cl)c2)O3)cc1 | inactive

Reference: the antibiotic and cytotoxicity screens of Wong et al. (2023)
